In PubChem BioAssay:
Active and inactive are the calls of the source.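 How the source made its calls, unless noted: active means visual image review flags a hit and inhibition of aggregation exceeds 20%; inconclusive means visual hit but inhibition at or below 20%; inactive means no hit on visual image review.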

Tests used:
[1] = inhibitors of TNFa-induced NFkB p65 translocation, primary screen, imaging, HUVEC, MLSMR starter and 10KST1 sets (AID 438;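 active means inhibition above 20% together with a positive visual image hit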;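 further: compound added about 3h40 before a 20 min TNFalpha stimulation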;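 on inhibition: signal is the nuclear over cytoplasmic p65 intensity ratio per well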); settings: HUVEC TNFa-induced p65 nuclear translocation; cell count: measured here: nuclei count (cytotoxicity indicator), at 2.08 µM; inhibition: at 2 µM, stronger effect = higher value, 0% TNFa-plus-vehicle, 100% no-TNFa wells
[2] = reduction of polyQ htt aggregates in cells – imaging, exon1htt(103Q)mCFP cells, high-content imaging, primary screen (AID 483); settings: exon1htt(103Q)mCFP cell line, aggregate imaging, at 2 µM; inhibition of aggregation: stronger effect = higher value; nuclei count: measured here: cell count, toxicity;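 further: compound exposure lasted 3 days before fixation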;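 on nuclei count: percent of the per-plate median nuclei count of sample wells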
[3] = endothelial E-selectin expression blockers – imaging, HUVEC, immunofluorescence, MLSMR starter and 10KST1 sets, primary screen (AID 487;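 active means visually confirmed hit in the image check and inhibition above 20%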;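 on inhibition: signal is fraction of cell area covered by stained E-selectin grains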;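 on nuclei count: 100% = median nuclei count of all wells on the same plate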); settings: HUVEC TNFalpha-induced E-selectin immunofluorescence imaging, at 2 µM; inhibition: stronger effect = higher value; nuclei count: measured here: cell number, toxicity
[4] = Primary imaging screen for DUSP6 inhibitors that restore phospho-Erk in transfected HeLa cells, chemical complementation (AID 609;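 active means compounds giving at least 50% inhibition in the cell-based MKP-3 phosphatase rescue imaging test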;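 on inhibition: phospho-Erk level distribution per well compared with pooled transfected vehicle control wells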); settings: HeLa MKP-3 transfected, phospho-Erk imaging KS statistic, at 10 µM, cells stimulated with TPA for 15 min
[5] = target: Dual specificity protein phosphatase 6 (Homo sapiens) (UniProt Q16828); test: as above; settings: HeLa MKP-3 transfected, phospho-Erk imaging KS statistic; at 10 µM; stronger effect = higher value; cells stimulated with TPA for 15 min
Chain of Dual specificity protein phosphatase 6 (Homo sapiens) (Q16828 whole entry, looked up): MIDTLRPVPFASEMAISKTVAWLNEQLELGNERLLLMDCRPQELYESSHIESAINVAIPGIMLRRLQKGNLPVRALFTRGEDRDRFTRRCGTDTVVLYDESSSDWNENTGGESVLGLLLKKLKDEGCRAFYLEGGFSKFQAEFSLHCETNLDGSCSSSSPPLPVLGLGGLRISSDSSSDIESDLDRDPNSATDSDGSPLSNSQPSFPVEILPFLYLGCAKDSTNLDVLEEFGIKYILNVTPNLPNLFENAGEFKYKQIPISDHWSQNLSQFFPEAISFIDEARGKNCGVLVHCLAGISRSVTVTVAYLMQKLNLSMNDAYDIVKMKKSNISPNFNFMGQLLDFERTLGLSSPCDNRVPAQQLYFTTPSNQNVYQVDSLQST

[6] = target: Voltage-gated potassium channel subunit beta-2 (Rattus norvegicus) (UniProt P62483); test: inhibitors of rat Kvbeta2 reductase activity – biochemical, NADPH fluorescence, primary screen (AID 622;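 active means fluorescence slope higher than the sample average by over 3 SD, cut at about -0.22 in these data, passing the limit was not always enough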;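 further: slope of raw intensity against log time taken from 70 to 1610 s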); settings: recombinant KvBeta, 4-cyanobenzaldehyde reduction, at 10 µM, stronger effect = higher value
Chain of Voltage-gated potassium channel subunit beta-2 (Rattus norvegicus) (P62483 whole entry, looked up): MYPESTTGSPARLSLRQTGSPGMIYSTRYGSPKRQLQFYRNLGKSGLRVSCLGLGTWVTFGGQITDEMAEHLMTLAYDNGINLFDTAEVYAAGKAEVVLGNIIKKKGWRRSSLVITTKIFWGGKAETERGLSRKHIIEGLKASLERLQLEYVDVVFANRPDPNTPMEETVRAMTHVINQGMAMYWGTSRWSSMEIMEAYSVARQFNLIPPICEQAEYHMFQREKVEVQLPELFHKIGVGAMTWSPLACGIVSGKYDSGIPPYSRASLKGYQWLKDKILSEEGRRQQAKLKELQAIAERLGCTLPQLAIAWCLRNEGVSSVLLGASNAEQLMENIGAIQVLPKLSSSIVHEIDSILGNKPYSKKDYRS

[7] = target: Voltage-gated potassium channel subunit beta-2 (Rattus norvegicus) (UniProt P62483); test: enhancers of rat Kvbeta2 NADPH turnover – biochemical, NADPH fluorescence, primary screen (AID 623;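 active means NADPH fluorescence slope more negative than the mean of all samples by about 3 SD, 99.7% confidence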;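 further: fluorescence intensity change per second fitted from 20 to 320 s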); settings: Recombinant KvBeta, NADPH fluorescence decrease slope, 10 min; at 10 µM; stronger effect = lower value
[8] = target: Muscarinic acetylcholine receptor M4 (Homo sapiens) (UniProt P08173); test: M4-linked GIRK flux change, two-sided – cell-based, HEK293 M4/GIRK, thallium flux, BTC-AM, M4 allosteric agonist project, primary screen (AID 625;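 active means fluorescence slope after compound addition differing from the mean of all tested samples at 99.7% confidence, mostly higher but some lower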;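 further: thallium influx through GIRK channels coupled to M4 in HEK293 cells with BTC-AM dye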); settings: at 10 µM, actives lie on both sides
Chain of Muscarinic acetylcholine receptor M4 (Homo sapiens) (P08173 whole entry, looked up): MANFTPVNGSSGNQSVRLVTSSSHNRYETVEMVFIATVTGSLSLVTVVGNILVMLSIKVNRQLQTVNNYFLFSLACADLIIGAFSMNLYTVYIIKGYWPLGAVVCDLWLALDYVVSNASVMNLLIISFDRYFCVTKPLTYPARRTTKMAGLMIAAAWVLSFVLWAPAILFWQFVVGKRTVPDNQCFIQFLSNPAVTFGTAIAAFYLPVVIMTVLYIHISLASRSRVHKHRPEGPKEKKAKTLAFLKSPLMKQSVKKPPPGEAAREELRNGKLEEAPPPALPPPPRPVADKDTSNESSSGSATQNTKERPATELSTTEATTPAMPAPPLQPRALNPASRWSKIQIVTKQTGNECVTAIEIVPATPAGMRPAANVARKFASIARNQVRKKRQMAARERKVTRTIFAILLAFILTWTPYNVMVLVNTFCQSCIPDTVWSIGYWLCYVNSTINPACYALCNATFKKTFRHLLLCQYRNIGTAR

[9] = inhibitors of larval lipid processing in zebrafish, primary screen, whole organism, PED6 fluorescence, gall bladder and intestine (AID 686;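 active means a full or partial loss of lipid-probe fluorescence in the fish gall bladder, intestine or both, judged by eye; inactive means no fluorescence loss, or compound toxic to the fish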;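 further: larvae 5 to 7 days old with five fish per well; signal comes from phospholipase A2 cleavage of quenched PED6 carried via bile; overnight exposure to compound and PED6 before scoring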); settings: Zebrafish larvae PED6 lipid processing, fluorescence scoring; screened at 20 µM (by protocol)
[10] = loss of swimming-algae plug formation – whole organism, Chlamydomonas reinhardtii, WT vs cilia-less mutant, absorbance, 96-well, primary screen (AID 463189;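 active means inhibition at or above 50% relative to wild type and mutant plate controls; inactive means inhibition below 50%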;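 further: 0% = wild type cc124 cells in DMSO and 100% = ciliumless bld1 mutant cells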); settings: Chlamydomonas reinhardtii gravitaxis, OD600 absorbance, 2 days; at 10 µM; stronger effect = higher value
[11] = blockers of RIG-like receptor reporter activation – cell-based, Sendai virus stimulus, luciferase, 10K MLSCN set, TLR/RLR signaling modifier project, primary screen (AID 602276;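 active means inhibition at or above 50% at 10 µM; inactive means inhibition below 50%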;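 further: firefly luciferase from ISG56 promoter only with Renilla not read in this screen; 0% = Sendai virus plus DMSO and 100% = medium plus DMSO without virus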); settings: HEK293 RL24 IRF3 luciferase reporter, at 10 µM, stronger effect = higher value
[12] = TLR3 IRF3 reporter activation blockers – cell-based, poly I:C stimulus, luciferase, 10K MLSCN set, primary screen (AID 602277;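 active means inhibition of the reporter signal at or above 50%; inactive means inhibition below 50%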); settings: HEK293-TLR3 RL24 IRF3 luciferase reporter, at 10 µM, stronger effect = higher value
[13] = target: Alpha-2C adrenergic receptor (Homo sapiens) (UniProt P18825); test: compounds altering alpha2C-coupled GIRK flux – cell-based, HEK293 alpha2C/GIRK1/2, thallium flux, primary screen (AID 624;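 active means fluorescence slope after compound addition differing from the mean of all screened samples at 99.7% confidence, in either direction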;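 further: slope of fluorescence ratio to pre-addition baseline per second over 15 to 24 s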); settings: thallium flux BTC fluorescence, at 10 µM, actives lie on both sides
Chain of Alpha-2C adrenergic receptor (Homo sapiens) (P18825 whole entry, looked up): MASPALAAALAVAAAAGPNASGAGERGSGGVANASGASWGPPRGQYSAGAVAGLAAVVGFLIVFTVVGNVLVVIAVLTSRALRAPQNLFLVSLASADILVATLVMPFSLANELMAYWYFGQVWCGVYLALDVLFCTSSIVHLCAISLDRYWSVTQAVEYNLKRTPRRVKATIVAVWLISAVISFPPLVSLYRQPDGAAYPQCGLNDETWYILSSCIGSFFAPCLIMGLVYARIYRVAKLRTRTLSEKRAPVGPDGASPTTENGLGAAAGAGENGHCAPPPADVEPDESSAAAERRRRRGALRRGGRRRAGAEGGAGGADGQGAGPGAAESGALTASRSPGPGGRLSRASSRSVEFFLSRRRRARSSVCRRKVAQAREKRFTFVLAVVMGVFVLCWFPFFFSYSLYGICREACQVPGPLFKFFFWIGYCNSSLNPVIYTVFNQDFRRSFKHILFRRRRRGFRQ

[14] = measured here: cell density z-score
[15] = measured here: nuclear c-Myc green intensity z-score
[16] = measured here: nuclear pErk red intensity z-score, stronger effect = higher value

Compound	cell count [1]	inhibition [1]	inhibition of aggregation [2]	nuclei count [2]	inhibition [3]	nuclei count [3]	z-score [4, 14]	z-score [4, 15]	z-score [4, 16]	inhibition [5]	fluorescence slope [6]	NADPH fluorescence slope [7]	fluorescence slope [8]	outcome [9]	inhibition [10]	inhibition [11]	inhibition [12]	slope [13]
Nc1nc(NC(=O)c2cccs2)nn1-c1ccccc1	647	-6.2% (inactive)	2.6% (inactive)	104%	28.5% (inactive)	140%	-2.6	0.834	1.83	14.4% (inactive)	-0.486 (inactive)	-6.6e-05 (inactive)	0.00702 (inactive)	inactive	-2.85% (inactive)	-31.7% (inactive)	-72.3% (inactive)	–
Cc1nc(/N=C(\N)Nc2ccccc2)nc2ccccc12	304	2.5% (inactive)	-14% (inactive)	103%	-112% (inactive)	110%	0.361	0.688	0.354	-0.624% (inactive)	-0.38 (inactive)	2.3e-05 (inactive)	–	inactive	7.3% (inactive)	-6.34% (inactive)	-21.7% (inactive)	0.0057 (inactive)
C[C@H](CCC(=O)O)[C@H]1CC[C@H]2[C@@H]3C(=O)C[C@@H]4CC(=O)CC[C@]4(C)[C@H]3CC(=O)[C@]12C	606	-9.6% (inactive)	5.8% (inactive)	102%	-37.7% (inactive)	138%	-0.246	-0.125	-0.32	3.45% (inactive)	-0.45 (inactive)	5.4e-06 (inactive)	–	inactive	9.63% (inactive)	14.6% (inactive)	33.2% (inactive)	0.00499 (inactive)
Cc1onc(-c2ccccc2)c1C(=O)N[C@@H]1C(=O)N2[C@@H]1SC(C)(C)[C@@H]2C(=O)O	638	-3.4% (inactive)	-5% (inactive)	102%	-91.9% (inactive)	126%	-0.0512	-0.454	0.656	25.1% (inactive)	-0.532 (inactive)	-4.6e-05 (inactive)	–	inactive	-11.8% (inactive)	-2.42% (inactive)	27.7% (inactive)	0.00473 (inactive)
O=C(Nc1ccc2c(c1)OCO2)c1cncc(Br)c1	613	-11% (inactive)	-11.9% (inactive)	87.1%	-29.9% (inactive)	149%	1.08	-0.36	-1.03	19.1% (inactive)	-0.419 (inactive)	-3.7e-05 (inactive)	–	inactive	-3.07% (inactive)	-15.3% (inactive)	-51.1% (inactive)	0.00513 (inactive)
COc1ccc(C2(CN(C(C)=O)C(C)=O)CCCC2)cc1OC	676	-6.2% (inactive)	6.8% (inactive)	109%	-28.3% (inactive)	139%	-0.215	1.01	-1.44	1.98% (inactive)	-0.504 (inactive)	-6.2e-05 (inactive)	0.00396 (inactive)	inactive	-15.3% (inactive)	1.22% (inactive)	7.89% (inactive)	–
NCc1ccc(S(N)(=O)=O)cc1	705	-2.8% (inactive)	26.6% (inactive)	107%	-71.2% (inactive)	118%	0.933	-0.356	-0.92	21.2% (inactive)	-0.453 (inactive)	-9.2e-05 (inactive)	–	inactive	1.96% (inactive)	14% (inactive)	32.7% (inactive)	0.00484 (inactive)
OC(CCN1CCCC1)(c1ccccc1)C1CCCCC1 (stereo not drawn)	573	6.7% (inactive)	-8.9% (inactive)	114%	-40.8% (inactive)	106%	1.31	-0.388	-1.18	19.2% (inactive)	-0.528 (inactive)	-6.1e-05 (inactive)	–	inactive	37.7% (inactive)	0.492% (inactive)	-2.26% (inactive)	0.00512 (inactive)
CCOc1ccccc1N1CCN(c2nc3ccccc3nc2C(C#N)C(=O)OC)CC1 (stereo not drawn)	535	0.2% (inactive)	-3.8% (inactive)	106%	-43.1% (inactive)	102%	-0.286	0.234	1.2	-9.53% (inactive)	-0.501 (inactive)	-7e-05 (inactive)	0.00534 (inactive)	inactive	-13.8% (inactive)	10.2% (inactive)	16.1% (inactive)	–
